PubChem BioAssay (Tox21)
Where “and” joins values, the source holds several entries; their conditions need not be identical. Equal values may be shown once. Inconclusive results are not listed. Where a call stands in place of a potency, no number is given. Calls of active or inactive are those of the source. The call rests on the fitted dose curve; in most records, active means well fitted inhibition curve with a large enough effect in the signal ratio in the repeat runs, with a control signal flat; inconclusive means weak or mixed curves, or effect the other way; inactive means flat fitted curve, though single readings scatter; the % refers to the signal ratio.

What follows are compounds tested against D(2) dopamine receptor (Homo sapiens) (UniProt P14416) (assay: Dopamine D2 receptor (DRD2) small molecule antagonists, cell-based qHTS assay (AID 1963595)). Settings: HEK293-DRD2 cAMP HTRF antagonist mode; series mostly up to 92.4 µM.
Sequence of D(2) dopamine receptor (Homo sapiens) (P14416 whole entry, looked up): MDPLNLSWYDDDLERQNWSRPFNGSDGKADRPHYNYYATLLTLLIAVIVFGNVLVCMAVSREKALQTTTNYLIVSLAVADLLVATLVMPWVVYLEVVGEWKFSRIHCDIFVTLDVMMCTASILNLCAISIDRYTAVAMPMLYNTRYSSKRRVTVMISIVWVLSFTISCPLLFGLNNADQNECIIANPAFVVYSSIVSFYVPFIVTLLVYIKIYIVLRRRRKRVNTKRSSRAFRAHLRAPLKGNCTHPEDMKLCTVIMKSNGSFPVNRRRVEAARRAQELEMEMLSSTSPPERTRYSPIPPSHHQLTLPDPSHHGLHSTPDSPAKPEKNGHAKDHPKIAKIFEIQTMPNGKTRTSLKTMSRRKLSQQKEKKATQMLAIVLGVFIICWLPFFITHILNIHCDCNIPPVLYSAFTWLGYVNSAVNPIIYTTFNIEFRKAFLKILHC
Excerpt: National Center for Advancing Translational Sciences [NCATS]
Division of Preclinical Innovation [DPI]
U.S. Environmental Protection Agency [EPA]
National Institutes of Environmental Health Sciences [NIEHS]
National Toxicology Program [NTP]
U.S. Food and Drug Administration [FDA]
DRD2 is the D2 subtype of the dopamine receptor, which is coupled to Gi subtype of G protein-coupled receptor. This G protein-coupled receptor inhibits adenylyl cyclase activity. The DRD2-HEK293 cell line stably expressing D2 dopamine receptor can be used for screening agonists and antagonists of interactions between D2 and its ligands. The Hek293-DRD2 cAMP assay is based on HTRF technology. It measures changes of cAMP accumulation in response to Gi coupled GPCR activation or inhibition.
Tox21 Assay Protocol Summary:
DRD2-Hek293 cells were dispensed at 600 cells/3uL/well in 1536-well white plates using a Multidrop Dispenser. After the assay plates were incubated at a 37 C/5% CO2 incubator for 24 h, 1 uL of Ro20-1724 at final concentration of 0.1 mM was transferred to the assay plate by a Flying Reagent Dispenser. Following Ro20-1724 addition, 23 nL of compound dissolved in DMSO, positive controls or DMSO only was added to the assay plates via Wako pintool station. The assay plates were incubated at room temperature for 10 min. Next, 1 uL of mixture of NKH477 (final concentration at 200 nM) and quinpirole (final concentration at 12 nM) was added into the plates. After the assay plates were incubated at room temperature for an additional 30 min, 2.5 ul/well of cAMP-d2 and 2.5 ul/well of anti-cAMP-cryptate were added respectively into the assay plates using a Flying Reagent Dispenser. The plates were incubated at room temperature for 1 h. The fluorescence intensity in the plates was measured at 340 nm excitation and 665 & 620 nm emission by an Envision plate reader.
Potency means the concentration at half of the fitted maximal effect.

Compound | Potency | activity change, negative = inhibition
CCCC(=O)OC | inactive | –
CCCCOC(=O)c1ccccc1 | inactive | –
CCOC(=O)c1nc(C(Cl)(Cl)Cl)n(-c2ccc(Cl)cc2Cl)n1 | inactive | –
CC1(C)CCC[C@]2(C)[C@H]3CCO[C@]3(C)CC[C@@H]12 | inactive | –
CCCC(=O)OC/C=C(\C)CCC=C(C)C | inactive | –
C=CCCCCCC | inactive | –
CC(C)c1ccccc1C(C)C | inactive | –
CCOC(=O)C1=NN(c2ccccc2)C(=O)C1 | inactive | –
CCCCCC[C@@H](O)C/C=C\CCCCCCCC(=O)O | inactive | –
CCN(C(=O)N(CC)c1ccccc1)c1ccccc1 | inactive | –
C=Cc1ccc(S(=O)(=O)O)cc1 | inactive | –
CC1=C(C(=O)O)N2C(=O)[C@@H](NC(=O)[C@H](N)c3ccccc3)[C@H]2SC1 | inactive | –
O=C(O)CN(CCOCCOCCN(CC(=O)O)CC(=O)O)CC(=O)O | – | -1.35% [at 0.348 µM] (inactive)
Oc1c(Cl)cc(Cl)c2cccnc12 | inactive | –
C[N+](C)(C)CCOC(N)=O | inactive | –
C=CCN(CC=C)CC=C | inactive | –
O=[N+]([O-])c1ccc(Nc2ccc(Nc3ccccc3)c(S(=O)(=O)O)c2)c([N+](=O)[O-])c1 | inactive | –
COc1ccnc(CS(=O)c2nc3cc(OC(F)F)ccc3[nH]2)c1OC (stereo not given) | inactive | –
O=C(O)c1cc(C(=O)O)cc(C(=O)O)c1 | inactive | –
CSc1ccc(O)cc1C | inactive | –

Compound | Potency | activity change, negative = inhibition
CC(C)NC[C@@H](O)COc1ccc(CC(N)=O)cc1 | inactive | –
CNC(=S)NC | inactive | –
Cc1ccc(Nc2nccc(N(C)c3ccc4c(C)n(C)nc4c3)n2)cc1S(N)(=O)=O | inactive | –
O=C(Nc1ccc(Cl)c(Cl)c1)c1cc(Cl)cc(Cl)c1O | inactive | –
NCCCC(N)(C(=O)O)C(F)F (stereo not given) | inactive | –
BrCCOc1ccccc1 | inactive | –
C=CCCC(=O)O | inactive | –
CC(C(=O)O)c1ccc(C(=O)c2cccs2)cc1 (stereo not given) | inactive | –
CCC1=C[C@@H]2CN(C1)Cc1c([nH]c3ccccc13)[C@@](C(=O)OC)(c1cc3c(cc1OC)N(C)[C@H]1[C@@](O)(C(=O)OC)[C@H](OC(C)=O)[C@]4(CC)C=CCN5CC[C@]31[C@@H]54)C2 | inactive | –
CN(C)CCCN1c2ccccc2CCc2ccc(Cl)cc21 | 61.1 µM (active) and 18.8 µM (active) | –
CCN1CCN(C(=O)N[C@@H](C(=O)N[C@@H]2C(=O)N3C(C(=O)O)=C(CSc4nnnn4C)CS[C@H]23)c2ccc(O)cc2)C(=O)C1=O | inactive | –
Cc1ccc(OC(=O)CC(C)C)cc1 | inactive | –
Cc1nc([N+](=O)[O-])cn1-c1ccc([N+](=O)[O-])cc1 | inactive | –
CC(=O)O[Si](C)(OC(C)=O)OC(C)=O | inactive | –
COC(=O)CCS | inactive | –
COP(=O)(OC)OC(c1ccc(Cl)cc1)P(=O)(OC)OC (stereo not given) | inactive | –
NC(=S)NC(N)=S | inactive | –
CCCCCCCCC(CCCCCC)C(=O)O (stereo not given) | inactive | –
CO/N=C(/C(=O)N[C@@H]1C(=O)N2C(C(=O)O)=C(Cn3nnc(C)n3)CS[C@H]12)c1csc(N)n1 | inactive | –
O=CN(CCO)CCO | inactive | –
